# Source: the supplement of paper PMC10498489
# In all, about 2,300 compounds went through this assay and about 330 (14%) showed activity. The list is a sample of the results. Values without a mark were called inactive.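 How the source made its calls: active = median modified Z-score above 1.96; inactive = 1.96 or below.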
# System: HepG2 Srxn1-GFP reporter cells (+30 nM CDDO-Me)
# Assay: Srxn1-GFP intensity median modified Z-score relative to plate median; higher = stronger NRF2 / oxidative stress reporter activation, active = hit call of the paper
# Settings: 10 µM; exposure time: 24h
# How it was run: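 HepG2 Srxn1-GFP BAC reporter cells (20,000 per well, 96-well plates) were co-exposed to an NRF2 activator at 30 nM and compound at 10 μM (≤0.1% DMSO) for 24 h in three replicate plates. After formaldehyde fixation and Hoechst staining, confocal images were analysed per cell for cytoplasmic GFP, excluding images with under 100 cells. The value is the median over replicates of the per-plate modified Z-score of GFP intensity. Scaling used 1.4826 × median absolute deviation.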
row,SMILES,Srxn1-GFP intensity median modified Z-score
1,Cc1c(S(=O)(=O)O)oc2c1C(=O)C(=O)c1c-2ccc2c1CCCC2(C)C [euspeclibcmpd2216],0
2,Oc1ccc(O)cc1 [euspeclibcmpd672],0.74
3,CN(CCOc1ccc(Cc2sc(=O)[nH]c2O)cc1)c1ccccn1 [euspeclibcmpd2243],0.517
4,COc1ccc(-c2c(O)c3c(OC)c4c(cc3oc2=O)OC(C)(C)C=C4)cc1 [euspeclibcmpd1515],0.81
5,CC(=O)c1ccc(S(=O)(=O)CC(=O)NC2CCCC2)cc1,1.37
6,CC(CCC(=O)O)[C@H]1CCC2C3CC[C@@H]4CCCC[C@]4(C)C3CC[C@@]21C (stereo not given in full) [euspeclibcmpd1329],1.64
7,CC(C)=CCCC(C)[C@@H]1CC[C@]2(C)C3=C(CC[C@@]12C)C1(C)CC[C@H](O)C(C)(C)C1CC3 (stereo not given in full) [euspeclibcmpd2235],2.85 (active)
8,CCOc1ccc(C(=O)c2ccc(OC)c(O)c2O)cc1 [euspeclibcmpd1975],-0.333
9,CCCCc1nc(Cl)c(CO)n1Cc1ccc(-c2ccccc2-c2nn[nH]n2)cc1 [euspeclibcmpd678],-0.235
10,CC(OC(=O)c1cc(Cl)ccc1O)C(=O)Nc1ccc([N+](=O)[O-])cc1Cl (stereo not given),1.24
11,CC(=O)c1ccc(O[C@@H]2O[C@H](CO)[C@H](O)[C@H](O)[C@H]2O)cc1,1.43
12,CCCCOC(=O)c1ccc(N)cc1 [euspeclibcmpd342],0.38
13,O[C@@H]1[C@@H](O)[C@@H](O)OC[C@H]1O,0.871
14,C=C1c2cccc(O)c2C(=O)C2C(=O)[C@]3(O)C(=O)C(C(N)=O)C(=O)C(N(C)C)[C@@H]3[C@@H](O)[C@H]12 (stereo not given in full) [euspeclibcmpd374],0.0721
15,CC(=O)O[C@]1(C)CC[C@@]23CC1C(C)(C)[C@@H]2CC[C@H]3C [euspeclibcmpd1510],3.58 (active)
16,Cc1cc2c(s1)N=c1ccccc1=NC2N1CCN(C)CC1 (stereo not given) [euspeclibcmpd2354],0.441
17,O=c1[nH]cnc2c1ncn2C1O[C@H](CO)[C@@H](O)[C@H]1O (stereo not given in full) [euspeclibcmpd1256],-0.544
18,O=C(O)c1ccccc1 [euspeclibcmpd2047],0.122
19,COc1cc(C)c2c(c1C=O)Oc1c(c(C)c(O)c3c(O)oc(O)c13)OC2=O [euspeclibcmpd1947],0.6
20,CC1(C)SC2C(NC(=O)C(N)c3ccccc3)C(=O)N2C1C(=O)O (stereo not given) [euspeclibcmpd2081],-0.172

row,SMILES,Srxn1-GFP intensity median modified Z-score
1,COc1cc(O)c2c(=O)cc(C)oc2c1CC=C(C)C [euspeclibcmpd1598],2.54 (active)
2,O=C(/C=C/c1ccccc1)c1ccc(O[C@@H]2O[C@H](CO)[C@@H](O)[C@H](O)[C@H]2O)cc1O [euspeclibcmpd1690],-0.0185
3,CCOC(=O)N=c1[nH]c2ccccc2[nH]1 [euspeclibcmpd787],-0.0391
4,N=c1[nH]c(=O)c2[nH]c(=O)cnc2[nH]1 [euspeclibcmpd1707],-0.214
5,CC(=O)OC1CCC2(C)C3CC(=O)C4(C)C(CC5OC6(CCC(C)CO6)[C@@H](C)C54)C3CC[C@H]2C1 (stereo not given in full) [euspeclibcmpd1545],-0.224
6,CC(=O)/N=c1\sc(S(N)(=O)=O)nn1C [euspeclibcmpd555],0.456
7,CCCCCCCCCCCCC[N+](C)(C)Cc1ccccc1 [euspeclibcmpd590],3.29 (active)
8,CC[C@]1(O)CC2CN(CCc3c([nH]c4ccccc34)[C@@](C(=O)OC)(c3cc4c(cc3OC)N(C)[C@H]3[C@@](O)(C(=O)OC)[C@H](OC(C)=O)[C@]5(CC)C=CCN6CC[C@]43[C@@H]65)C2)C1 (stereo not given in full) [euspeclibcmpd320],25.8 (active)
9,CN(C)CCC=C1c2ccccc2CCc2ccccc21 [euspeclibcmpd21],0.287
10,CC(=O)C12OC(C)(c3ccccc3)OC1CC1C3CC=C4CC(=O)CCC4(C)C3CCC12C (stereo not given) [euspeclibcmpd1961],5.88 (active)
11,CC(CN(C)C)CN1c2ccccc2Sc2ccccc21 (stereo not drawn) [euspeclibcmpd308],-0.246
12,CCOC(=O)C(CCc1ccccc1)NC(C)C(=O)N1Cc2ccccc2CC1C(=O)O (stereo not given) [euspeclibcmpd521],0.162
13,CN1C2CC[C@H]1C[C@@H](OC(=O)C(O)c1ccccc1)C2 (stereo not given in full) [euspeclibcmpd2075],0.0546
14,Cc1ccc(N2CC(C(=O)NCCCn3ccnc3)CC2=O)c(F)c1 (stereo not given),1.07
15,CN(C)CCOC(=O)COc1ccc(Cl)cc1 [euspeclibcmpd1131],-0.393
16,C[C@H](CC(=O)C1OC1(C)C)[C@@H]1C(=O)C[C@@]2(C)C3=CCC4C(C)(C)[C@@H](O[C@@H]5OC[C@@H](O)[C@H](O)[C@H]5O)CC[C@@]45C[C@@]35[C@@H](O)C[C@]12C (stereo not given in full) [euspeclibcmpd2331],0.374
17,CCC(=O)OCC(=O)C1(OC(=O)CC)C(C)CC2C3CC=C4CC(=O)C=CC4(C)C3(Cl)C(O)CC21C (stereo not drawn) [euspeclibcmpd31],-0.85
18,C[C@@H](COc1ccccc1)N[C@H](C)[C@H](O)c1ccc(O)cc1 [euspeclibcmpd167],4.4 (active)
19,CC(=O)OCC(=O)[C@@]1(O)[C@@H](C)CC2C3CC=C4CC(=O)C=C[C@]4(C)[C@@]3(F)[C@@H](O)C[C@@]21C (stereo not given in full) [euspeclibcmpd2268],0.239
20,COC(C)(C)CCC[C@H](C)C=CC=C(C)CC(=O)OC(C)C [euspeclibcmpd1162],0.521
